The results in this text go back to PubChem BioAssay.

Structures are written as SMILES. Values without a mark were called inactive.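 How the source made its calls: active means RAM network inhibition above 8.4% in each of two replicates, 3 SD over the compound average; inconclusive means above 8.4% inhibition in only one replicate; inactive means 8.4% inhibition or less in each replicate.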

The test in a line: RAM signaling pathway blockade in yeast – S. cerevisiae, Pdr1DBD-CYC8 efflux-inhibited sensitized strain, primary screen (AID 1298).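 Further: 0% = DMSO untreated cells without growth and 100% = 10 µM 1-NA-PP1 full growth; higher means more yeast growth rescued from 5-FOA killing.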 The note with it: S. cerevisiae cbk1-as DSE1-URA3 strain, 5-FOA growth OD615, 2 d; at 50 µM; active compounds read high.
`CCOC1CCCCC1NS(=O)(=O)c1ccc(Cl)cc1` (stereo unspecified): the RAM network inhibition is 2.71%. The value for `COc1cccc(CNC(=O)c2ccc(NC(=O)C3CCCO3)cc2)c1` (stereo unspecified) was 7.03%. The value for `Cc1cc2cc(CNC(=O)c3ccc(Br)o3)ccc2[nH]1` was 8.22%; that for `COc1ccc(C2C(C(=O)c3cccs3)=C(O)C(=O)N2c2nnc(C)s2)cc1OC` (stereo unspecified) was 2.05%; that for `O=C(NCCN1C(=O)C2C3C=CC(C3)C2C1=O)Nc1ccc(Br)cc1` (stereo unspecified) was 0.1%.

Turning to `CC1CCN(c2nc3ccccc3nc2C(C#N)S(=O)(=O)c2ccccc2)CC1` (stereo unspecified), the RAM network inhibition was 4.37%. With `O=C(COc1ccccc1)Nc1nnc(-c2ccc(Cl)s2)o1` the figure was 1.52%; with `O=C(Cn1cc2c(n1)CCCC2)NC1CCCCCC1`, 2.95%.

Regarding `O=C(CCn1c(=O)sc2ccccc21)NCc1ccccc1`, the RAM network inhibition is 2.7%.

On to `COc1ccc(CNc2ccc3cn[nH]c3c2)c(OC)c1OC`, for which the RAM network inhibition was 9.01%. With `Cc1ccc(NC(=O)C2CCCN2S(=O)(=O)c2ccc3c(c2)CCC(=O)N3)cc1Cl` (stereo unspecified) the figure was 3.45%; with `COc1ccc(OC)c(NC(=O)c2c(NC(=O)CNCc3ccco3)sc3c2CCC3)c1`, 7.95%. With `C=C(C)CSc1nc2c(cc1C#N)CCC2` the figure was 1.58%.

For the compound `CCOC(=O)c1[nH]c2cc(OC)c(OC)cc2c1NC(=O)c1ccc2c(c1)OCO2`, the RAM network inhibition was 7.33%. The value for `COC(=O)c1ccccc1Nc1cc(C)nc2nc(C)nn12` was 1.72%. Consider `COC(=O)c1ccccc1NC(=O)CSc1nccn1C`, for which the RAM network inhibition is 2.31%.
